# Data from PubChem BioAssay (NCATS).
# Records with an inconclusive call do not appear. Where a call stands in place of a potency, no number is given. The source made the active and inactive calls. The call rests on the fitted dose curve.
# Legend:
# [1] = Primary qHTS for Huh7 cytotoxicity: counterscreen for inhibitors of MERS-S pseudotyped particle cell entry (AID 1479147); settings: cell viability read-out; series mostly up to 57.1 µM
# [2] = Primary qHTS for Vero E6 cytotoxicity: counterscreen for inhibitors of SARS-S pseudo-typed particle cell entry (AID 1479150); settings: cell viability; series mostly up to 57.1 µM
# [3] = Primary qHTS for inhibitors of MERS-S pseudo-typed particle cell entry (AID 1479149); settings: MERS-S pseudotyped particle entry, luciferase; series mostly up to 57.1 µM; further: nearly all actives have a fitted effect of over 60% in size; further: potency means the concentration at half of the fitted maximal effect
# [4] = Confirmatory qHTS for VERO E6 Cytotoxicity Assay: Counterscreen for SARS-CoV-2 CPE Assay (AID 1508605); settings: cell viability luminescence; series mostly up to 20 µM; further: nearly all actives have a fitted effect of over 60% in size
# [5] = Confirmatory qHTS for activators (rescue) of SARS-CoV-2 Cytopathic Effect (CPE) (AID 1508606); settings: Vero E6 SARS-CoV-2 CPE rescue, viability luminescence; series mostly up to 20 µM; further: potency means the concentration at half of the fitted maximal effect; nearly all actives have a fitted effect of over 70% in size
SMILES,Potency [1],Potency [2],Potency [3],Potency [4],Potency [5]
OC(CCCN1CCCCC1)(c1ccccc1)c1ccccc1,inactive,inactive,,,
CCOC(CN1CCN(CC(C)C(=O)c2ccccc2)CC1)c1ccccc1 (stereo not given),inactive,inactive,inactive,,
CN(C)[C@@H](CCOc1cccc2ccccc12)c1ccccc1,inactive,inactive,20 µM (active),inactive,10 µM (active)
O=C(NCC1CN(c2ccc(N3CCOCC3=O)cc2)C(=O)O1)c1ccc(Cl)s1 (stereo not given),inactive,inactive,,,
CN1CC(=O)N2[C@H](c3ccc4c(c3)OCO4)c3[nH]c4ccccc4c3C[C@@H]2C1=O,inactive,inactive,,,
CC(=O)OCC(=O)Nc1cc(C#N)cc(NC(=O)COC(C)=O)c1Cl,inactive,inactive,inactive,,
Cc1ccc(N(CC2=NCCN2)c2cccc(O)c2)cc1,inactive,inactive,inactive,,
Cc1ccc(Cl)c(OCC(O)CNC(C)(C)C)c1 (stereo not given),inactive,inactive,,,
OC(CCN1CCCCC1)(c1ccccc1)c1ccccc1,inactive,inactive,inactive,,
COC(=O)C1=C(C)NC(C)=C(C(=O)OCCN2CCN(C(c3ccccc3)c3ccccc3)CC2)C1c1cccc([N+](=O)[O-])c1 (stereo not given),inactive,inactive,,,
CN(C)CC[C@@H](c1ccc(Cl)cc1)c1ccccn1,inactive,inactive,inactive,,
Clc1ccc(C(Cn2ccnc2)OCc2ccsc2Cl)c(Cl)c1 (stereo not given),inactive,inactive,,,
CCOc1ccccc1O[C@H](c1ccccc1)[C@H]1CNCCO1,inactive,inactive,inactive,,
O=C(CCCN1CC=C(n2c(=O)[nH]c3ccccc32)CC1)c1ccc(F)cc1,inactive,inactive,,,
CCOCCn1c(N2CCCN(C)CC2)nc2ccccc21,inactive,inactive,inactive,,
CN(C)CCOC(c1ccccc1)c1ccc(Br)cc1 (stereo not given),inactive,inactive,inactive,inactive,
Cc1ccc(/C(=C\CN2CCCC2)c2ccccn2)cc1,inactive,inactive,inactive,,
CC(=O)[C@@]1(O)CC[C@H]2[C@@H]3C[C@H](C)C4=CC(=O)CC[C@]4(C)[C@H]3CC[C@@]21C,inactive,inactive,inactive,,
CN1CCC(=C2c3ccccc3CCc3sccc32)CC1,inactive,inactive,10 µM (active),inactive,11.2 µM (active)

SMILES,Potency [1],Potency [2],Potency [3],Potency [4],Potency [5]
COc1cc(NS(=O)(=O)c2ccc(N)cc2)ncn1,inactive,inactive,inactive,,
COCCOC(=O)C1=C(C)NC(C)=C(C(=O)OC/C=C/c2ccccc2)C1c1cccc([N+](=O)[O-])c1 (stereo not given),inactive,inactive,,,
O=C(Nc1ccccc1)OCC(CN1CCCCC1)OC(=O)Nc1ccccc1 (stereo not given),inactive,inactive,,,
CN(C)CCOC1=Cc2ccccc2Sc2ccc(Cl)cc21,inactive,inactive,,,
COc1ccc2c(c1)c(CC(=O)O)c(C)n2C(=O)c1ccc(Cl)cc1,inactive,inactive,,,
CCCCCC(=O)O[C@]1(C(C)=O)CC[C@H]2[C@@H]3CCC4=CC(=O)CC[C@]4(C)[C@H]3CC[C@@]21C,inactive,inactive,,,
NC(=O)Cc1cccc(C(=O)c2ccccc2)c1N,inactive,inactive,inactive,,
CCCC(=O)O[C@]1(C(=O)CC)CC[C@H]2[C@@H]3CCC4=CC(=O)CC[C@]4(C)[C@H]3[C@@H](O)C[C@@]21C,inactive,inactive,inactive,,
CN(C)CCCOc1nn(Cc2ccccc2)c2ccccc12,inactive,inactive,,,
O=C(Nc1ccc(Cl)cc1)Nc1ccc(Cl)c(C(F)(F)F)c1,inactive,inactive,,,
C=C1c2cccc(O)c2C(O)=C2C(=O)[C@]3(O)C(O)=C(C(N)=O)C(=O)[C@@H](N(C)C)[C@@H]3[C@@H](O)[C@H]12,inactive,inactive,inactive,,
CCCCN(CCCC)CC(O)c1cc(Cl)cc2c1-c1ccc(Cl)cc1/C2=C/c1ccc(Cl)cc1 (stereo not given),inactive,inactive,,,
CC(Oc1c(Cl)cccc1Cl)C1=NCCN1 (stereo not given),inactive,inactive,inactive,,
CN1[C@@H]2CC[C@H]1CC(OC(=O)c1c[nH]c3ccccc13)C2 (stereo not given in full),inactive,inactive,,,
Nc1c(NC/C=C\COc2cc(CN3CCCCC3)ccn2)c(=O)c1=O,inactive,inactive,inactive,,
CCN(CC)CCOCCOC(=O)C1(c2ccccc2)CCCC1,inactive,inactive,,,
c1ccc(CC2=NCCN2)cc1,inactive,inactive,inactive,,
C/C=C(/C(=C/C)c1ccc(O)cc1)c1ccc(O)cc1,inactive,inactive,inactive,,
CC(=O)c1ccc2c(c1)N(CCCN1CCC(CCO)CC1)c1ccccc1S2,,,,,11.2 µM (active)
